Screens deposited in PubChem by National Center for Advancing Translational Sciences (NCATS).
Shown is part of a subset that was picked to be rich in hits.
DT40 TDP1 CPT: qHTS for Inhibitors of human tyrosyl-DNA phosphodiesterase 1 (TDP1): qHTS in cells in presence of CPT | chicken DT40 Tdp1-/-;hTDP1 cells + 20 nM CPT, ATP luminescence, 48 h | Potency, µM (doses to about 46.2 µM), hits mostly inhibitors | actives 12% (n = 420,000) | AID 686979, 2013; further: nearly all actives have a fitted effect of over 55% in size
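Chicken DT40 Tdp1-/- cells complemented with human TDP1, 400 cells/well, exposed to compounds plus 20 nM camptothecin for at least 48 h at 37 C; viability read as ATP content by CellTiter-Glo luminescence.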
HT1080-NT tox: qHTS for induction of synthetic lethality in tumor cells producing 2HG: qHTS for the HT-1080-NT fibrosarcoma cell line. HT-1080-NT fibrosarcoma viability, CellTiter-Glo ATP luminescence, 48 h. Potency, µM (top dose mostly 46.1 µM), most hits filed as cytotoxic. actives 1.6% (n = 360,000);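 further: NT is the 2HG producing partner of a matched IDH1 knockdown line; nearly all actives have a fitted effect of over 55% in size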
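Viability by CellTiter-Glo luminescence after 48 h compound exposure at 37C of HT-1080-NT cells (750/well, RPMI, 5% FBS). % activity scaled between DMSO wells and medium-only wells, then curve-fitted and categorized by curve class.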
12-LOX inh: Primary qHTS assay for inhibitors of human arachidonate 12S-lipoxygenase (ALOX12): Round 2; purified 12hLO, xylenol orange hydroperoxide absorbance; actives 1.1% (n = 580,000); Polyunsaturated fatty acid lipoxygenase ALOX12 (Homo sapiens), P18054; Potency, µM (highest dose often 108 µM), usual class: inhibitors
Target sequence (P18054 whole entry, looked up): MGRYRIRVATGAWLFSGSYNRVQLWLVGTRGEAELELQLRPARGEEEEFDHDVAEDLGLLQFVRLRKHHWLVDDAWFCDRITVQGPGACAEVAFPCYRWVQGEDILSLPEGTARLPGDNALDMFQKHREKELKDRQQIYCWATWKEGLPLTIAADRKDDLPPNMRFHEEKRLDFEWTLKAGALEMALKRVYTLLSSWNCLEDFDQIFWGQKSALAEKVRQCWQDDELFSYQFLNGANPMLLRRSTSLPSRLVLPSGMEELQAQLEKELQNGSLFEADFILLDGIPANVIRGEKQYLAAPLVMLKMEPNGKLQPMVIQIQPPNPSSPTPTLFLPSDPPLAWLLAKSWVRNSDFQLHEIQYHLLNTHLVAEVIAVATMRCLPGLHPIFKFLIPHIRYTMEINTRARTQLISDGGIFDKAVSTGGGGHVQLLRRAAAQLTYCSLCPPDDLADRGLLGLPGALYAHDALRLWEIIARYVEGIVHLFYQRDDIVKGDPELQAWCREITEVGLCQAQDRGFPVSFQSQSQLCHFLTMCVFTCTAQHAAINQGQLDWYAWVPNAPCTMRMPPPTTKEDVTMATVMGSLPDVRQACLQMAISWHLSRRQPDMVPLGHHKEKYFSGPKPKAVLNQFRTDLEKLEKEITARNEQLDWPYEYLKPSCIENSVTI
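Purified human 12hLO (150 nM final) in 25 mM Hepes, 0.01% Triton X-100, pH 7.0 was preincubated 15 min at room temperature with compound. Then 40 uM arachidonic acid was added, 30 min. Hydroperoxide was read by Fe-XO absorbance ratio 573/405 nm.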
TDP1 cell noCPT: qHTS for Inhibitors of human tyrosyl-DNA phosphodiesterase 1 (TDP1): qHTS in cells in absence of CPT; DT40 Tdp1-/- hTDP1 cells, no CPT, ATP luminescence, 48 h; Potency, µM (highest dose often 46.2 µM), usual class: inhibitors; actives 15% (n = 420,000); further: nearly all actives have a fitted effect of over 55% in size
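Readout: luminescence from CellTiter-Glo after 30 min in the dark at RT. Cells: DT40 Tdp1-/- with stable hTDP1, 400/well. Exposure: compounds alone, ≥48 hr, 37 °C.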
IL1B secr inh: qHTS for Inhibitors of Inflammasome Signaling: IL-1-beta AlphaLISA Primary Screen; THP-1 LPS/ATP IL-1B secretion, AlphaLISA, 16 h; stronger effect = lower value; activity change, % at 57.5 µM; actives 4.7% (n = 360,000); AID 743279, 2014; in the data active means activity change below about -50%; inconclusive means mostly about -30% to -49%
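Secreted IL-1B measured by AlphaLISA bead assay after 16 h compound exposure of THP-1 cells; compounds (final up to 57.5 uM) added 1 h before LPS (250 ng/mL) and ATP (1.25 mM) stimulation; lower signal means less secretion.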
HT1080 IDH1KD tx: qHTS for induction of synthetic lethality in tumor cells producing 2HG: qHTS for the HT-1080-IDH1KD cell line; Potency, µM (highest dose often 46.1 µM), usual class: cytotoxic; AID 686971, 2013; HT-1080 IDH1 knockdown viability, ATP luminescence, 48 h; actives 2% (n = 360,000)
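Knockdown cells (IDH1KD HT-1080) received compounds 2 h after plating at 750 cells/well and were kept 48 h at 37 °C in 5% FBS RPMI. A CellTiter-Glo luminescence read gave % activity for curve fitting.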
Each line names hits and unclear results; the compound was inactive in the other large screens. Unless noted, the call rests on the fitted dose curve; in most records, active means well fitted curve in the direction sought with a large enough effect; inconclusive means small, poorly fitted or top-dose-only effect, or another doubt; inactive means no such curve, though single readings can be large; an effect the other way counts as inactive or inconclusive.

COc1ccc(NC(=O)Cn2nnc(C(=O)NCc3ccccc3)c2N)c(OC)c1	DT40 TDP1 CPT inconclusive, HT1080-NT tox inconclusive, TDP1 cell noCPT 13µM, HT1080 IDH1KD tx inconclusive
COc1ccc(-c2oc3ccccc3c(=O)c2OC(C)=O)cc1	DT40 TDP1 CPT 23µM, HT1080-NT tox inconclusive, 12-LOX inh inconclusive, TDP1 cell noCPT 16µM, HT1080 IDH1KD tx inconclusive
O=C(NCC(c1cccs1)N1CCOCC1)c1ccccc1NS(=O)(=O)c1ccc(Cl)c([N+](=O)[O-])c1 (configuration not stated)	DT40 TDP1 CPT inconclusive, TDP1 cell noCPT inconclusive
O=C([C@@H]1C[C@H](Oc2cccnc2)CN1C(=O)CCc1c[nH]c2ccccc12)N1CCOCC1	none (no result: DT40 TDP1 CPT, HT1080-NT tox, TDP1 cell noCPT, IL1B secr inh, HT1080 IDH1KD tx)
O=C(Nc1ccc(Cl)c(Cl)c1)C1CCCN(c2ncnc3nc[nH]c23)C1 (configuration not stated)	none (no result: DT40 TDP1 CPT, HT1080-NT tox, TDP1 cell noCPT, IL1B secr inh, HT1080 IDH1KD tx)
COc1ccc2[nH]c3c(N4CCN(Cc5ccc6c(c5)OCO6)CC4)ncnc3c2c1	DT40 TDP1 CPT 15µM, HT1080-NT tox 21µM, TDP1 cell noCPT 23µM, IL1B secr inh inconclusive, HT1080 IDH1KD tx inconclusive
CCOC(=O)c1[nH]c(C)c(/C(O)=C2\C(=O)C(=O)N(CCCN3CCOCC3)C2c2cccs2)c1C (configuration not stated)	HT1080-NT tox 9.2µM, HT1080 IDH1KD tx 21µM
COc1ccc(CNC(=O)c2ccc(NC(=O)N3CCCCc4ccccc43)cc2)cc1	DT40 TDP1 CPT inconclusive, TDP1 cell noCPT 18µM (no result: HT1080-NT tox, IL1B secr inh, HT1080 IDH1KD tx)
CCCCCCCCCCCCCCCC[n+]1ccc(C)c2ccccc21	DT40 TDP1 CPT 0.708µM, TDP1 cell noCPT 0.794µM (no result: HT1080-NT tox, 12-LOX inh, IL1B secr inh, HT1080 IDH1KD tx)
O=C(NCc1ccc(Cl)cc1)C1CCCN(c2cnn(Cc3ccccc3)c(=O)c2)C1 (configuration not stated)	none (no result: DT40 TDP1 CPT, HT1080-NT tox, TDP1 cell noCPT, IL1B secr inh, HT1080 IDH1KD tx)
CCCCCCn1c(N2CCCC2)nc2c1c(=O)n(C)c(=O)n2C	DT40 TDP1 CPT inconclusive, TDP1 cell noCPT 18µM
Cc1ccc(-n2ncc3c(Nc4cccc(C(F)(F)F)c4)ncnc32)cc1C	DT40 TDP1 CPT 21µM, TDP1 cell noCPT inconclusive (no result: HT1080-NT tox, IL1B secr inh, HT1080 IDH1KD tx)
C/C(=N\NC(=O)CCC(=O)NCc1ccccc1)c1ccc(Cl)cc1	none (no result: DT40 TDP1 CPT, HT1080-NT tox, TDP1 cell noCPT, IL1B secr inh, HT1080 IDH1KD tx)
CCOC(=O)c1c(C)[nH]c(C(=O)OCC(=O)Nc2ccc(Cl)cn2)c1C	none
O=C(COc1ccc2c(-c3ccccc3)cc(=O)oc2c1)NCCCn1ccnc1	DT40 TDP1 CPT 18.4µM, TDP1 cell noCPT inconclusive
Cc1ccc(CNC(=O)C2CCN(S(=O)(=O)N3CCC(C)CC3)CC2)cc1	TDP1 cell noCPT inconclusive
Cc1ccc2cc(CN(CC(C)C)S(=O)(=O)c3ccc(Cl)cc3)c(=O)[nH]c2c1	none (no result: DT40 TDP1 CPT, HT1080-NT tox, TDP1 cell noCPT, IL1B secr inh, HT1080 IDH1KD tx)
C/C(CC(=O)Nc1c(Cl)cccc1C(F)(F)F)=N\NC(=O)c1cnccn1	DT40 TDP1 CPT inconclusive
Cc1occc1C(=O)Nc1cccc(-c2nc(CNC(=O)c3ccc(N4CCCCC4)cc3)c(C)o2)c1	DT40 TDP1 CPT inconclusive, TDP1 cell noCPT 18µM (no result: HT1080-NT tox, IL1B secr inh, HT1080 IDH1KD tx)
COCCCN=C1NN=C(c2cc(C)n(-c3ccccc3F)c2C)CS1	DT40 TDP1 CPT 16µM, HT1080-NT tox inconclusive, TDP1 cell noCPT 8.2µM, HT1080 IDH1KD tx inconclusive
CNC(=O)[C@@H]1CN(Cc2cccc(OC(F)(F)F)c2)C[C@H]1CO	none (no result: DT40 TDP1 CPT, HT1080-NT tox, TDP1 cell noCPT, IL1B secr inh, HT1080 IDH1KD tx)
CCCCn1c2c(c(=N)c3c1CCC3)CCC2	DT40 TDP1 CPT 6.5µM, TDP1 cell noCPT 4.6µM
